Compound in this assay: Nc1ncnc2c1ncn2[C@@H]1O[C@H](COP(=O)(O)OP(=O)(O)OP(=O)(O)O)[C@@H](O)[C@H]1O [adenosine 5'-triphosphate]
Kind of assay: log2 fold change of tryptic peptide abundance, ligand vs vehicle (limited proteolysis) (log2 ratio); higher = more trypsin-susceptible (destabilized). As to conditions: ligand concentration: 5 mM; sample: E. coli desalted lysate; replicate design: treated before aliquoting. The procedure: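 HT-PELSA: desalted E. coli K-12 BW25113 lysate (with 12 mM MgCl2) incubated with 5 mM ATP (pH 7) or water for 30 min at 25 C, then a 4 min trypsin pulse at 22 C. Peptides were quantified by DIA-MS (4 replicates). Value is the peptide log2 fold change (treated/control); negative = stabilized. Scale: negative = ligand-stabilized region.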
Turning to “UniProt P76256 (peptide sequence: DENGIWHGEETEAVLKPEIVHER, peptide start residue: 130)”, the log2 fold change is -0.588.
For “UniProt P0C0L2 (peptide sequence: GQAHWEGDIKR, peptide start residue: 7)” the value was -0.717.
Take “UniProt P0ACW6 (peptide sequence: FMSLFDKHNK, peptide start residue: 19)”: the log2 fold change was -0.425.
For “UniProt P28903 (peptide sequence: DGCKVPFK, peptide start residue: 9)” the value was -0.869; for “UniProt P08997 (peptide sequence: TLSNGKPVTK, peptide start residue: 467)”, -0.591; for “UniProt P00760 (peptide sequence: LKSAASLNSR, peptide start residue: 113)”, 0.367.
As for “UniProt P08192 (peptide sequence: FQIVSESPR, peptide start residue: 290)”, the log2 fold change is -0.913.
Turning to “UniProt P39180 (peptide sequence: NLNGQNGTISLR, peptide start residue: 603)”, the log2 fold change was 0.735.
Take “UniProt P15031 (peptide sequence: TVFSVEAEIHPEPVSGRPMCLMR, peptide start residue: 233)”: the log2 fold change was 1.33.
For “UniProt P77399 (peptide sequence: TQGNYPATER, peptide start residue: 240)” the value was -0.418; for “UniProt P17846 (peptide sequence: IHKGDFR, peptide start residue: 385)”, 1.23; for “UniProt P00934 (peptide sequence: LYNLKDHNEQVSFAQAVTQGLGK, peptide start residue: 3)”, -1.05.
As to “UniProt P76043 (peptide sequence: ACSEPNPDYPR, peptide start residue: 284)”, the log2 fold change is -1.41.
For “UniProt P04825 (peptide sequence: GLENLSGDLYEK, peptide start residue: 853)” the value was -0.937.
With “UniProt P77376 (peptide sequence: VGLIGYGYASK, peptide start residue: 7)” the figure was -1.01; with “UniProt P0A9U1 (peptide sequence: LIASGTPDDLK, peptide start residue: 537)”, -0.834; with “UniProt P39325 (peptide sequence: STLYLPDTAKEELEK, peptide start residue: 298)”, -1.01.
With “UniProt P22634 (peptide sequence: LVDSGAAIAR, peptide start residue: 224)” the figure was 0.312; with “UniProt P33667 (peptide sequence: MIGSNHLPECLR, peptide start residue: 220)”, 0.32; with “UniProt P36928 (peptide sequence: EAVSEWLYR, peptide start residue: 44)”, 0.728.
For “UniProt P27848 (peptide sequence: GHALEAVAK, peptide start residue: 192)”, the log2 fold change came out at 0.631.
With “UniProt P05719 (peptide sequence: FDTTDLVFVPK, peptide start residue: 54)” the figure was -0.655; with “UniProt P08394 (peptide sequence: HCYPLPR, peptide start residue: 171)”, 1.13.
With “UniProt P0AB77 (peptide sequence: AGMDSHGFGMASVR, peptide start residue: 67)” the figure was -0.449; with “UniProt P09030 (peptide sequence: CSFLPEER, peptide start residue: 177)”, -1.54; with “UniProt P76177 (peptide sequence: KRIVQSPDVIPADSEAGR, peptide start residue: 179)”, 2.16.
On to “UniProt P08660 (peptide sequence: RNQTLLTLHSLNMLHSR, peptide start residue: 306)”, for which the log2 fold change was -0.461.
Regarding “UniProt P77300 (peptide sequence: STLHSLLK, peptide start residue: 38)”, the log2 fold change is -0.881.
With “UniProt P39285 (peptide sequence: IYAAEMGHR, peptide start residue: 1044)” the figure was 0.638.

Source of the values: the supplement of paper PMC12819154, “High-throughput peptide-centric local stability assay extends protein–ligand identification to membrane proteins, tissues and bacteria” (Nature Structural & Molecular Biology, 2025).
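Also: lysate desalted by size exclusion to strip endogenous ATP, peptide intensities built from DIA-NN precursor signals, and peptides missing any value discarded before comparison.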
